# Assay outcomes from PubChem.
# A selection: hits, their analogues and other compounds. The true share with any hit is near 32%.
# CYP2C9 act = human CYP2C9 activators, primary screen, biochemical, luminescence | Cytochrome P450 2C9 (Homo sapiens), P11712 | recombinant CYP2C9, luciferin-H conversion; active compounds read high; factor 1 = untreated enzyme, 0 = blocked | activation factor at 5 µM | 96,000 tested, 1.4% active | AID 1024, 2008;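 active means activation factor of 2 or more for CYP2C9 at a 5 µM dose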;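 further: 0 = sulfaphenazole-blocked wells and 1 = vehicle-only wells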
# Target sequence (P11712 whole entry, looked up): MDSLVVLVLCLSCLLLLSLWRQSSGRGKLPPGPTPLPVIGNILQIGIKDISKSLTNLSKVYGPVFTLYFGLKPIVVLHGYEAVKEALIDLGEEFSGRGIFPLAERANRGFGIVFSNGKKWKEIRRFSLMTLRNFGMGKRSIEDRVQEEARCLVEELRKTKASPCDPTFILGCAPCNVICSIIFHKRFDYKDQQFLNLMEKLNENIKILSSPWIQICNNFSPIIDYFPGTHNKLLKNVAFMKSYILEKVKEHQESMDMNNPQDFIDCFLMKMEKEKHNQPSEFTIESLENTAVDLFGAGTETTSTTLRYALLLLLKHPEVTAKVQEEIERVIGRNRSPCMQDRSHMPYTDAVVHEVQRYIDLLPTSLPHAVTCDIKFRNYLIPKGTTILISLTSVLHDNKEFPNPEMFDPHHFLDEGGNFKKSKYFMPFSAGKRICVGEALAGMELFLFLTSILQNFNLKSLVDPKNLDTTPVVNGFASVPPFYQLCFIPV
# CYP2C19 act = human CYP2C19 activators, primary screen, biochemical, luminescence; recombinant CYP2C19, luciferin-H EGE luminescence; active compounds read high; 0 = fully inhibited enzyme, 1 = untreated enzyme; activation factor at 5 µM; 96,000 tested, under 10 active; AID 1025, 2008;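 active means activation factor of at least 2 at 5 µM in the primary screen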;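 further: 0 = wells with 2.5 mM tranylcypromine and 1 = vehicle-only wells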
# CYP2C9 inhib = blockers of cytochrome P450 2C9 activity – biochemical, luminescence, ADME assay, primary screen; AID 777, 2007; P11712; CYP2C9 Supersomes, luciferin-H conversion; 96,000 tested, 20% active; inhibition, % at 5 µM;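 active means blocking of liver enzyme CYP2C9 beyond about 50% at 5 µM, limit read from the data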
# CYP2C19 inhib = blockers of cytochrome P450 2C19 activity – biochemical, luminescence, ADME assay, primary screen; CYP2C19 Supersomes, luciferin-H EGE luminescence, 30 min; P33261; inhibition, % at 5 µM; AID 778, 2007; 96,000 tested, 21% active;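 active means CYP2C19 inhibition above a set limit at 5 µM in the primary screen, cut at about 50% in these data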;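 further: plate controls were negative control wells for no effect and 2.5 mM tranylcypromine positive control for full effect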
# PostGolgi ctrl = growth inhibition of yeast control strain, primary screen, counter-screen for post-Golgi transport modulator project; 98,000 tested, 5% active; efflux-deficient yeast background strain, growth absorbance A615, 16 h; inhibition, % at 10 µM; AID 738, 2007
# PostGolgi yeast = phenotypic screen on post-Golgi transport, primary screen; post-Golgi transport phenotypic cell assay; 98,000 tested, 0.9% active; AID 739, 2007; inhibition, % at 10 µM;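 further: yeast cells grown in 1536-well plates; yeast grown about 18 h at 30C before absorbance read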
# * = called active by the depositor; . = not tested or not shown. Unless noted, no stated cut-off is given here; in the data, active means inhibition above about 30%; inactive means the rest.
SMILES,CYP2C9 act,CYP2C19 act,CYP2C9 inhib,CYP2C19 inhib,PostGolgi ctrl,PostGolgi yeast
CC(C)(C)c1cccc(OCCCSc2ncccn2)c1,1,1,1,-3,10,0
O=C(CN1CCOCC1)N(c1ccccc1)c1ccc2ccccc2c1,0.6,0.2,45,76*,12,28
COc1cccc(-c2nnc(SCc3nc4ccccc4[nH]3)n2N)c1,1.1,0.8,-13,22,10,11
CCOC(=O)c1c(C)[nH]c(C(=O)COC(=O)CN2C(=O)C3CCCCC3C2=O)c1C (configuration not stated),0.7,0.6,26,37,6,-5
CCOC(=O)c1ccc(N2C(=O)c3n[nH]c(C)c3C2c2ccco2)cc1 (configuration not stated),0.2,0.2,77*,81*,19,-5
Cc1ccc(N(C(=O)c2ccccn2)C2(C(=O)NC3CCCC3)CCCCC2)cc1,0.1,0.6,93*,37,9,17
CCOC(=O)c1ccc2nc3c(cc2c1)CCS3,0.5,1,47,4,2,1
CCS(=O)(=O)NCc1ccc2[nH]c3c(c2c1)CCCC3,0.3,0.6,74*,38,18,2
COc1ccc(OC)c(C(=O)CSc2nnc(-c3cccs3)n2C)c1,0.7,0,32,97*,-1,-3
CCSc1nnc([C@H](Cc2c[nH]c3ccccc23)NC(=O)OC(C)(C)C)o1,0.8,0.7,18,28,19,15
COC(=O)c1cccc(NC(=O)c2ccc(S(=O)(=O)N3CCN(C)CC3)cc2)c1,0.7,0.7,27,32,-8,1
O=C(Nc1ccc(Cl)cc1)N1CCC(c2nc(-c3cccs3)no2)CC1,0.8,0.8,18,22,44*,.
CC(C)(Oc1ccc(Cl)cc1)C(=O)NCc1ccncc1,0,0,98*,99*,-11,8
COC(=O)C1=C(O)/C(=C\c2ccc(CNC(=O)C(=O)Nc3ccc(C)cc3)o2)N=C1C,0.1,0.4,88*,59*,-4,6
CCn1c(=O)cc(N2CCC3(CC2)OCCO3)[nH]c1=O,1.1,1.1,-8,-9,0,5
CCOc1ncccc1C(=O)N(C)CC1COc2ccccc2O1 (configuration not stated),0.4,0.1,63*,85*,8,5
CC(C)(C)C(=O)Nc1ccccc1N1CCN(C(=O)c2ccc(Cl)cc2)CC1,0.3,0.2,75*,76*,18,4
Nn1c(SCC(=O)N2CCCc3ccccc32)nnc1-c1ccccc1,1,0.8,-3,23,3,-3
CCOC(=O)C1=C(Nc2ccc(Br)cc2)CC(C)(O)C(C(=O)OCC)C1c1ccccc1 (configuration not stated),1.1,1.1,-11,-10,10,-4
COC(=O)c1ccc(COc2cc(O)c3c(c2)OC(C)(C)CC3=O)cc1,0.8,0.5,23,51*,12,-4
CCOC(=O)CSC(C)C(=O)Nc1nnc(C(C)C)s1 (configuration not stated),.,.,.,.,0,1
CC(=O)O/N=C(/C)c1ncc(C(F)(F)F)cc1N1CCOCC1,0.9,0.9,15,8,3,2
CCOc1ccc(C(=O)NCc2ccncc2)cc1,0.9,0.6,14,37,10,-5
CCOC(=O)c1[nH]c2ccc(F)cc2c1NC(=O)Nc1ccccc1OC,1.1,1.2,-9,-17,-3,-8
Cc1ccccc1NC(=S)NNC(=O)c1csc2c1CCC(C)C2 (configuration not stated),0.3,0,66*,98*,7,4
SMILES,CYP2C9 act,CYP2C19 act,CYP2C9 inhib,CYP2C19 inhib,PostGolgi ctrl,PostGolgi yeast
CN1c2ccccc2C(O)=C(C(=O)Nc2ccccc2)S1(=O)=O,0.2,1.1,76*,-7,5,22
CNc1oc(-c2cccc3ccccc23)nc1C#N,1.1,0.8,-8,19,20,-1
CCCCCNC(=O)CN(c1ccc2c(c1)OCO2)S(C)(=O)=O,0.9,0.5,10,46,-2,-8
Cc1nc(SCc2ccccc2)c(C(F)(F)F)c(=O)[nH]1,0.6,0.5,44,48,-1,-5
CCOC(=O)c1[nH]c2c(c1C)C(=O)CC(c1ccc(OC)c(OC)c1)C2 (configuration not stated),0.2,0.8,81*,22,24,-6
CCOc1ccccc1-c1nc(-c2ccc(NC(=O)Cc3ccc(OC)cc3)cc2)no1,1.9,0.4,-90,56*,2,-6
CCOc1ccc(N2C(=O)CC(N)C2=O)cc1 (configuration not stated),.,.,.,.,9,11
O=S(=O)(Nc1ccc2c(c1)OCO2)c1ccccc1,0.1,0,88*,100*,-13,3
Cn1cc(Cl)c(C(=O)Nc2nc3ccccc3s2)n1,1.1,0.5,-6,54*,5,5
CCN(CC)S(=O)(=O)c1ccc(Cl)c(C(=O)NCC2CCCO2)c1 (configuration not stated),1,1,-2,-4,10,2
N#CC1=C(SCC(=O)Nc2nccs2)NC(=O)CC1c1ccccc1 (configuration not stated),0.1,0.4,87*,58*,12,6
CC(C)CCC(C)N=Cc1c(O)n(Cc2ccccc2)c(=O)c2ccccc12 (configuration not stated),0.1,1,86*,-4,1,-5
O=C(O)CCn1c(C(=O)O)cc2sccc21,1,1,-1,3,-6,2
O=C(Cc1ccccc1)NCCSCc1ccco1,1,0.7,-2,31,-1,-3
COc1ccc(CC(=O)Nc2cccc(/C(C)=N/NC(=O)c3cccc([N+](=O)[O-])c3)c2)cc1,0.6,1,38,1,2,-6
COc1ccc(Cn2c(/C=C/c3ccccc3)nc3ccccc32)cc1,0.1,0.6,91*,38,43*,16
O=C(Nc1ccc(S(=O)(=O)N2CCCC2)cc1)c1cccnc1,0.3,0.7,71*,26,0,-7
CC1(C)CC(=O)N(CC(=O)NCc2ccc(F)cc2)c2ccccc2S1(=O)=O,0.9,0.4,8,62*,7,-6
CCOC(=O)C1=C(C)N=C2SC(C)C(=O)N2C1c1ccc(C(=O)OC)cc1 (configuration not stated),0.4,0.3,58*,73*,-5,-4
CCOCCCNC(=O)c1cc2sc(Cl)cc2n1CC,0.8,0.5,22,52*,7,39*
